Experimental findings from PubChem BioAssay are described below.

Assay [1] in a line: modulation of C. elegans fzo-1 (AID 1259413).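 Also: fzo-1 mutant C. elegans worms in liquid wells.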 The conditions noted are these: C. elegans fzo-1 modulator screen, mean read-out; stronger effect = higher value.
Assay [2] is described as follows: EMT-state selective cytotoxicity in co-culture – imaging, PC-3E GFP, TEM4-18 mCherry, primary screen (AID 1345086;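 active = compounds killing one labelled cell type while sparing the other, by normalised counts and ratio limits, not self-fluorescent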;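 as to all read-outs here: cells exposed to compound for 72 h before imaging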;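 as to red/green cell ratio (normalised): normalised mesenchymal count divided by normalised epithelial count so high means epithelial killing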). The conditions noted are these: PC-3E GFP / TEM4-18 mCherry co-culture, imaging cell counts, at 1 µM; for red/green cell ratio (normalised): actives lie on both sides.
The nature of assay [3]: viability loss with induced miR-34 in A549 – imaging, A549 dox-inducible miR-34, nuclei and caspase counts, primary screen (AID 1347080;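 active = compounds whose cell count with miR-34 switched on is under 0.7 times the count with it off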). The conditions noted are these: A549 miR-34 inducible, Hoechst nuclei count, 48 h.
Assay [4] concerns Neuropilin-2 / VEGF-C interaction (human). In words: small molecules blocking Neuropilin-2/VEGF-C interaction – biochemical, microplate binding format, z-score (AID 743281). The conditions noted are these: microplate NRP2/VEGF-C binding assay; stronger effect = lower value.
Assay [5] in a line: P. berghei load reduction in hepatocytes – cell-based, HepG2, luciferase luminescence, HepG2 viability, primary screen (AID 624349; in the data active = parasite load remaining mostly below about 12%, no sharp cut-off; inactive = mostly above about 10%;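 also: 100% = mean of DMSO negative control wells on the same plate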). The conditions noted are these: P. berghei liver stage in HepG2, luciferase luminescence, concentration not given here; parasite load remaining: stronger effect = lower value; viability: measured here: HepG2 viability without parasites.
Assay [6] can be described thus: signal quenchers or enhancers, Cy5 substrate/SSB – biochemical, NIH Clinical Collection, E. coli SSB, artefact control for HCV NS3 helicase inhibitor project (AID 743268). As to conditions: Cy5-oligo bound E. coli SSB, fluorescence interference.
Assay [7] concerns Hepatitis C virus NS3 helicase. In words: blockers of NS3h binding to DNA – biochemical, fluorescence polarization, NIH Clinical Collection, primary screen (AID 743270). As to conditions: NS3 helicase binding to Cy5-dT15 DNA, stronger effect = higher value, concentration not given here. (In general: In fluorescence polarisation assays a small probe gives low polarisation when free and higher when bound to something large.)

Assay [8] concerns the target Single-stranded DNA-binding protein (Escherichia coli (strain K12)) (UniProt P0AGE0). In words: SSB-ssDNA binding inhibitors – biochemical, fluorescence polarization, NIH Clinical Collection, counter-screen for HCV NS3 helicase inhibitor project (AID 743271; in the data active = inhibition above about 28%). The conditions noted are these: E. coli SSB-DNA binding, stronger effect = higher value, concentration not given here.
A short description of assay [9]: compounds distorting NS3 helicase fluorescence signal – biochemical, NIH Clinical Collection, artefact control for HCV NS3 helicase inhibitor project (AID 743272).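 Also: HCV NS3 helicase with a Cy5 labelled single stranded DNA probe.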 As to conditions: fluorescence interference counterscreen, HCV NS3 helicase assay; stronger effect = lower value. For orientation: The purpose of a counterscreen is to sort out artefacts and off-target activity.
Setting [10] is: measured here: epithelial PC-3E GFP cell survival.
Where [11] appears, read: measured here: mesenchymal TEM4-18 mCherry cell survival.
Setting [12] is: counts scaled to control wells, 1 = unselective.

Activity calls are given as the source filed them. Unless noted, no rule for the calls is given here.

Turning to `CC[C@@H]1/C=C/C=C/C[C@H](C)[C@@H](O)[C@](C)(O)C(=O)[C@H](C)[C@@H](O)[C@H](C)C(=O)[C@H](C)[C@@H](O)[C@H](C)/C=C/C(=O)O[C@H]2[C@@H](C)[C@@H](CC1)O[C@@]1(CC[C@@H](C)[C@@H](C[C@H](C)O)O1)[C@@H]2C`, in assay [1], the mean signal is 201 (inactive). Further, in assay [2], the red/green cell ratio (normalised) is 0.51 (inactive). Also, the figures for the normalised cell number in assay [2] (setting [10]) and in assay [2] (setting [11]) were 1.1 and 0.56, respectively. Besides, the fold change in assay [3] (stronger effect = lower value) was 0.872 (inactive); in [3] (measured here: relative caspase fold change +Dox/-Dox), 0.921. The cell count in [3] (measured here: total cells with miR-34 induction, stronger effect = lower value) came to 989; in assay [3] (measured here: total cells without miR-34 induction), 1130.
On to `CC12CC[C@H]3[C@@H](CCC4=CC(=O)CC[C@@H]43)[C@@H]1CC[C@@H]2O` (some centres undefined), for which the compound was classed as inactive in [4]. Also, in assay [1], the mean signal is 225 (inactive).
In the case of `C=C(C)CN1CC[C@]23c4c5ccc(O)c4O[C@H]2c2[nH]c4ccccc4c2CC3(O)C1C5` (some centres undefined), the result in [4] was inactive. The mean signal in assay [1] was 243 (inactive).
For `CC1NCCc2cc(O)c(O)cc21` (centres undefined), the red/green cell ratio (normalised) in assay [2] (setting [12]) was 0.96 (inactive). In addition, the normalised cell number in assay [2] (setting [10]) amounted to 1.11; in [2] (setting [11]), 1.06.
In the case of `CC[C@]1(O)CC[C@H]2[C@@H]3CCC4=CCCC[C@@H]4[C@H]3CCC21C` (some centres undefined), in assay [4], the outcome was inactive. In addition, the mean signal in assay [1] is 230 (inactive).
The corresponding values for `CC12C/C(=C/O)C(=O)C[C@@H]1CC[C@@H]1[C@@H]2CCC2(C)[C@H]1CC[C@]2(C)O` (some centres undefined) are “inactive” and 230 (inactive).
For the compound `O=C1CC2OCC=C3CN4CC[C@]56c7ccccc7N1C5[C@H]2[C@@H]3CC46` (some centres undefined), in assay [2] (setting [12]), the red/green cell ratio (normalised) is 1.12 (inactive). The normalised cell number turned out to be 1.02 in assay [2] (setting [10]) and 1.14 in [2] (setting [11]).
Taken in the same sequence, the figures for `CC1(C)CC(=O)C(Cl)C(=O)C1` were 0.82 (inactive), 1.28 and 1.05.
With `Nc1ccc(-c2ccccc2)cc1`, the red/green cell ratio (normalised) in [2] (setting [12]) was 1.07 (inactive). In addition, the normalised cell number is 0.96 in [2] (setting [10]) and 1.03 in assay [2] (setting [11]).
With `CC12CCC(=O)C=C1CC[C@@H]1[C@@H]2CCC2(C)[C@@H](O)CC[C@@H]12` (some centres undefined), in [4], the outcome was inactive. In addition, the mean signal in assay [1] is 263 (inactive).
Consider `O=C1NCC[C@H]1O`, for which the red/green cell ratio (normalised) in [2] (setting [12]) was 0.95 (inactive). For the same compound, the results for the normalised cell number in assay [2] (setting [10]) and in [2] (setting [11]) were 1.13 and 1.08, respectively.
Turning to `Oc1ccc2c3c1O[C@H]1c4[nH]c5ccccc5c4CC4(O)C(C2)N(CC2CC2)CC[C@]314` (some centres undefined), the result in assay [4] was inactive. Further, in [1], the mean signal is 234 (inactive).
Take `O=C(O)COc1ccc(O)cc1`: the red/green cell ratio (normalised) in assay [2] (setting [12]) is 1.05 (inactive). For the same compound, the normalised cell number stood at 1.09 in assay [2] (setting [10]) and 1.15 in [2] (setting [11]).
Turning to `C[N+]12CC(C[C@H]1c1cccnc1)C2`, the red/green cell ratio (normalised) in assay [2] (setting [12]) was 1.02 (inactive). The normalised cell number in assay [2] (setting [10]) was determined as 1.14; in [2] (setting [11]) it was 1.16.
`CC12Cc3cn[nH]c3C[C@@H]1CC[C@@H]1[C@@H]2CCC2(C)[C@H]1CC[C@]2(C)O` (some centres undefined): the compound was called inactive in assay [4]. The mean signal in assay [1] was 229 (inactive).
In the case of `C[C@]12CCC(=O)C=C1CCC1C2CC[C@@]2(C)C1CC[C@H]2O` (some centres undefined), the red/green cell ratio (normalised) in assay [2] is 1.17 (inactive). Moreover, the normalised cell number was 0.92 in assay [2] (setting [10]) and 1.08 in assay [2] (setting [11]).
In the case of `CC12CCC(=O)C=C1CC[C@@H]1[C@@H]2CCC2(C)[C@H]1CC[C@]2(C)O` (some centres undefined), the outcome in assay [4] was inactive. Also, the mean signal in assay [1] is 283 (inactive).
For the compound `CC(=O)OCC1=C(C(=O)O)N2C(=O)[C@@H](N)C2SC1` (some centres undefined), the red/green cell ratio (normalised) in assay [2] is 1.18 (inactive). In addition, the normalised cell number in [2] (setting [10]) is 0.96; in assay [2] (setting [11]), 1.14.
Consider `CC(C)=CCC[C@H](C)[C@H]1CC[C@]2(C)C[C@H]3[C@@H](C(=O)C[C@@]3(C)O)/C(C=O)=C\C[C@@H]12`, for which the red/green cell ratio (normalised) in [2] (setting [12]) was 0.95 (inactive). Further, the values for the normalised cell number in assay [2] (setting [10]) and in assay [2] (setting [11]) were 0.85 and 0.8, respectively.
For the compound `CC12CCC(=O)C[C@@H]1CC[C@@H]1[C@@H]2CCC2(C)[C@H]1CC[C@]2(C)O` (some centres undefined), the outcome in assay [4] was inactive. For the same compound, the mean signal in assay [1] is 277 (inactive).
As for `COc1cc(O)c(C(=O)O)c(-c2cc(O)c(O)cc2C)c1`, in [2] (setting [12]), the red/green cell ratio (normalised) is 1.12 (inactive). In addition, the normalised cell number in [2] (setting [10]) was 0.82; in assay [2] (setting [11]), 0.92.
On to `CC[C@H](c1cccc(O)c1)[C@@H](C)CN(C)C`, for which the red/green cell ratio (normalised) in assay [2] is 0.92 (inactive). For the same compound, the normalised cell number is 1.05 in [2] (setting [10]) and 0.96 in assay [2] (setting [11]).
`CC(C)(O)[C@@H]1[C@H]2OC(=O)[C@@H]1C1(O)C[C@H]3O[C@]34C(=O)O[C@H]2[C@]14C` (some centres undefined) (tested in a mixture with another compound): the call in assay [4] was inactive. Moreover, the mean signal in assay [1] is 237 (inactive).
The corresponding values for `CC12CC[C@H]3[C@@H](CC=C4C[C@@H](O)CCC43C)[C@@H]1CCC2=O` (some centres undefined) are “inactive” and 245 (inactive).
For the compound `CN1CC[C@]2(c3cccc(O)c3)Cc3nc4ccccc4cc3C[C@H]2C1`, the parasite load remaining in assay [5] was 54.3% (inactive). The compound also registered a viability in assay [5] of 65.5%. In addition, the fluorescence ratio in [6] was 0.96 (inactive); in assay [9], 0.98 (inactive). The inhibition in assay [7] is -8.08% (inactive); in assay [8] it was -1.97% (inactive). Besides, in assay [4], the z-score was -0.954 (inactive). Besides, the mean signal in [1] is 226 (inactive).
Regarding `N#Cc1cc(I)c(O)c(I)c1`, in [2] (setting [12]), the red/green cell ratio (normalised) is 1.04 (inactive). For the same compound, the normalised cell number stood at 1.08 in assay [2] (setting [10]) and 1.12 in [2] (setting [11]).
With `CCN1C[C@]2(OC(=O)c3ccccc3NC(C)=O)CCC(OC)[C@]34C1[C@@H](CC23)[C@@]1(O)CC(OC)[C@H]2CC4C1(O)[C@H]2OC` (some centres undefined), in assay [2], the red/green cell ratio (normalised) is 1 (inactive). Further, the values for the normalised cell number in assay [2] (setting [10]) and in assay [2] (setting [11]) were 0.94 and 0.93, respectively.
Turning to `CC12CC[C@H](O)CC1=CC[C@@H]1[C@@H]2CCC2(C)[C@H]1CC[C@]2(C)O` (some centres undefined), the result in [4] was inactive. Moreover, in [1], the mean signal is 278 (inactive).
Turning to `CCC(C)C(=O)O[C@@H]1C[C@@]2(C)[C@H](c3ccoc3)OC(=O)CC23OC2(C)OC34[C@H](OC(=O)C(C)C)C3(O)[C@@H](OC(=O)C5(C)OC5C)[C@@]5(C)C[C@]3(O)[C@@](C)([C@H]5CC(=O)OC)C14O2` (some centres undefined), the red/green cell ratio (normalised) in assay [2] (setting [12]) was 1.06 (inactive). Moreover, the normalised cell number was 0.98 in assay [2] (setting [10]) and 1.04 in assay [2] (setting [11]).
Taken in the same sequence, the figures for `C[C@@H]1CC[C@H]2[C@@H](C)C(=O)O[C@@H]3O[C@]4(C)CC[C@@H]1[C@]32OO4` were 1.06 (inactive), 0.97 and 1.03.
Taken in the same sequence, the figures for `O=[N+]([O-])c1ccc(CN2CCNCC2)cc1` were 0.74 (inactive), 1.45 and 1.07.
For the compound `Fc1ccc(C2CCNCC2COc2ccccc2)cc1` (centres undefined), in assay [2] (setting [12]), the red/green cell ratio (normalised) was 0.82 (inactive). The normalised cell number in assay [2] (setting [10]) came to 1.28; in assay [2] (setting [11]), 1.05.

For orientation: viability means a read-out of living cells in per cent, often relative to untreated cells. A word on the inhibition: it is the change of the read-out against control, counted positive when it falls.
